# Results: PubChem BioAssay (Tox21)
# Inconclusive results are not listed. A call without a number means that no potency is given here. The source made the active and inactive calls. Calls follow the shape of the dose curve; as a rule, active = well fitted cell-killing curve with a large enough effect in the repeat runs; inconclusive = weak or mixed curves, or effect the other way; inactive = flat fitted curve, though single readings scatter.
# Columns and labels:
# [1] = cAMP Responsive Elements (CRE) small molecule antagonists, cell-based qHTS assay: qHTS cell viability counter screen (AID 2060913); also: nearly all actives have a fitted effect of over 40% in size
# How it was run: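 Cytotoxicity read in the same wells as the CRE-bla HEK293T antagonist assay: after 3 h compound with 0.25 uM NKH477 final and 2 h beta-lactamase substrate, CellTiter-Glo luminescence measured.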
# [2] = cAMP Responsive Elements (CRE) small molecule agonists, cell-based qHTS assay: qHTS cell viability counter screen (AID 2060914); also: nearly all actives have a fitted effect of over 50% in size
# How it was run: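 Cytotoxicity was measured as ATP luminescence (CellTiter-Glo, 30 min at room temperature) in the same wells as the CRE-bla FRET read-out. HEK293T CRE-bla cells had 3 h compound exposure at 37C/5% CO2.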
Compound,Potency [1],Potency [2]
c1ccc(-c2nc[nH]c2-c2ccccc2)cc1,inactive,inactive
CCNc1nc(NC(C)CC)nc(OC)n1 (configuration not stated),inactive,inactive
OC(CN1CCC(Cc2ccc(F)cc2)CC1)c1ccc(Cl)cc1 (configuration not stated),inactive,inactive
C/C(Cl)=C/CCl,inactive,inactive
C=Cc1cccc(C)c1,inactive,inactive
CCCCCCCCCOCC1CO1 (configuration not stated),inactive,inactive
